Where “and” joins values, the source holds several entries; their conditions need not be identical. Equal values may be shown once. In all, about 150,000 compounds went through this assay and about 6,500 (4.3%) were called active. Not shown: some 12% with an inconclusive outcome. Calls follow the shape of the dose curve; as a rule, active = well fitted inhibition curve with a large enough effect (not every such curve was filed as active); inconclusive = small, poorly fitted or top-dose-only effect, or another doubt; inactive = no such curve, though single readings can be large or run the other way. What follows is part of a selection rich in actives, with near analogues and random picks from the rest. The source holds several records for some structures; these can differ, active in one and inactive in another.
These molecules were tested against 15-hydroxyprostaglandin dehydrogenase [NAD(+)] (Homo sapiens) (UniProt P15428) (assay: qHTS Assay for Inhibitors of HPGD (15-Hydroxyprostaglandin Dehydrogenase)). Settings: purified HPGD, NADH fluorescence kinetic, PGE2 substrate; activity change, negative = inhibition: hits give low values.
Sequence of 15-hydroxyprostaglandin dehydrogenase [NAD(+)] (Homo sapiens) (P15428 whole entry, looked up): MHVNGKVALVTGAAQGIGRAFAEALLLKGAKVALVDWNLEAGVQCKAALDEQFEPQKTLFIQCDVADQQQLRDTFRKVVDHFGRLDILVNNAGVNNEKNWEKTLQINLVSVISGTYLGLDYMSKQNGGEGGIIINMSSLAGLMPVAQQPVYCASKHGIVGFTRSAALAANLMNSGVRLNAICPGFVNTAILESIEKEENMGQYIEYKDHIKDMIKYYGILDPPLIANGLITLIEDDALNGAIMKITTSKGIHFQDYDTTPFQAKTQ
Method in brief: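 20 nM HPGD preincubated 15 min at room temperature with compound in 50 mM Tris-HCl pH 8, 0.01% Tween 20. Started with 1 mM NAD+ and 30 uM prostaglandin E2; NADH fluorescence (360/450 nm) read 5 times over 30-s intervals, last minus first.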
With `O=C(COc1nc2ccccc2nc1N1CCOCC1)NCC(F)(F)F` the activity change, negative = inhibition was -9.54% (inactive).
With `CC1=C[C@H]2Cc3cc(C)cc(C)c3S(=O)(=O)[C@@H]2C=C1` the activity change, negative = inhibition was -8.5% (inactive).
With `N#CC1=C(N)Oc2cc(O)ccc2C1C1CCCCC1` (centres undefined) the activity change, negative = inhibition was -8.6% (inactive).
For `O=S(=O)(NCCSc1ccccn1)c1ccc(Cl)cc1`, the activity change, negative = inhibition was -1.01% (inactive).
In the case of `COc1ccc(N2C(=O)CNC2=S)cc1`, the activity change, negative = inhibition is reported as -14.3% (inactive).
`Cc1cc(C(=O)OCC(=O)Nc2nnc(C(C)C)s2)c2ccccc2n1` was tested, and the activity change, negative = inhibition was -10.9% (inactive).
In the case of `CCc1cccc(NC(=O)CCC(=O)O)c1`, the activity change, negative = inhibition is reported as 6.1% (inactive).
For `Cc1ccnc(SCCn2c(Br)nc3c2c(=O)[nH]c(=O)n3C)n1`, the activity change, negative = inhibition was -9.47% (inactive).
In the case of `CCOC(=O)N1CCN(C(=O)CSc2ccc(Cl)cc2)CC1`, the activity change, negative = inhibition is reported as -15.4% (inactive).
In the case of `CCN(C(=O)COC(=O)c1cc(NS(=O)(=O)c2ccc(Cl)c([N+](=O)[O-])c2)ccc1O)C1CCCCC1`, the activity change, negative = inhibition is reported as -7.74% (inactive).
`CCCOc1ccc(NC(=O)CC2C(=O)N(C)C(=S)N2Cc2ccc3c(c2)OCO3)cc1` (centres undefined) was tested, and the activity change, negative = inhibition was -0.216% (inactive).
With `O=C(CSc1nnc(SCc2ccc(Cl)cc2)s1)N/N=C/c1ccccc1Cl` the activity change, negative = inhibition was -3.98% (inactive).
For `Cc1ccc(C(=O)c2c(NC(=O)c3ccncc3)sc3c2CCCC3)cc1`, the activity change, negative = inhibition was -22.2% (inactive).
With `Cc1ccc(/C=N/NC(=O)CNC(=O)COc2ccccc2)o1` the activity change, negative = inhibition was -5.29% (inactive).
For `CCCCC(CC(C)O)c1n[nH]c(=S)n1-c1ccccc1` (centres undefined), the activity change, negative = inhibition was -3.38% (inactive).
`Cc1ccc(N/N=C2\COC(C)(C)CC2=O)cc1` was tested, and the activity change, negative = inhibition was -19.3% (inactive).
`Clc1ccc(CSc2nnc(/C=C/c3ccccc3)o2)c(Cl)c1` was tested, and the activity change, negative = inhibition was -24.9% (inactive).
With `CCC(CC)NC(=O)/C=C/c1cccc([N+](=O)[O-])c1` the activity change, negative = inhibition was -13.1% (inactive).
`Cc1cn(C2OC[C@@H](O)[C@@H]2CO)c(=O)[nH]c1=O` (some centres undefined) was tested, and the activity change, negative = inhibition was -7.64% (inactive).
With `O=C(CSCc1ccc(Cl)cc1)N1CCN(Cc2ccc3c(c2)OCO3)CC1` the activity change, negative = inhibition was -13.7% (inactive).
In the case of `Cc1ccc(/C=C/C(=O)Nc2cc(S(=O)(=O)N3CCCCCC3)ccc2OCC(F)(F)F)o1`, the activity change, negative = inhibition is reported as -24.4% (inactive).
In the case of `Cc1ccc(C(=O)NC(C)c2ccccc2)cc1Br` (centres undefined), the activity change, negative = inhibition is reported as -29.6% (inactive).
With `COCCOC(=O)c1sc(=S)n(CCOC)c1N` the Potency was 28.2 µM (active).
For `COc1ccc(-n2nnnc2-c2nc3ccccc3s2)cc1`, the activity change, negative = inhibition was -14.9% (inactive).
In the case of `CC(C)(C)C1CCc2c(sc3nc(SCC(N)=O)nc(N)c23)C1` (centres undefined), the Potency is reported as 28.2 µM (active).
For `COC(=O)C1=NNC2(c3ccc(C)cc3)C(=O)N(c3cccc(C)c3C)C(=O)C12` (centres undefined), the activity change, negative = inhibition was -7.55% (inactive).
`CONc1nc2nonc2nc1NOC` was tested, and the activity change, negative = inhibition was -6.28% (inactive).
In the case of `Cc1ccc(C(=O)CSc2nc3ccccc3c(=O)n2N)o1`, the Potency is reported as 25.1 µM (active).
For `CCCCOc1ccc(C(=O)NCc2ccco2)cc1`, the Potency was 15.8 µM (active).
In the case of `Cc1cc(F)ccc1S(=O)(=O)Nc1ncnc2scc(-c3ccc(F)cc3)c12`, the activity change, negative = inhibition is reported as -6.93% (inactive).
`Oc1ccc(Br)cc1C=Nc1ccc2[nH]ncc2c1` was tested, and the activity change, negative = inhibition was -20.6% (inactive).
`Cc1ccc2c(c1)N(C(=O)CCC(=O)N1CCc3ccccc3C1)CCO2` was tested, and the Potency was 14.1 µM (active).
`Cc1sc2ncnc(Sc3nc4ccccc4s3)c2c1C` was tested, and the activity change, negative = inhibition was -10.4% (inactive).
With `CS(=O)(=O)N(Cc1ccc(Cl)cc1)c1ccc(C(=O)NCCSCc2ccco2)cc1` the activity change, negative = inhibition was -4.85% (inactive).
`CC(C)(C)c1ccc(C(=O)CSc2ncn[nH]2)cc1` was tested, and the Potency was 25.1 µM (active).
`O=C(c1cccnc1)N(c1cc2sc(=O)oc2c2ccccc12)S(=O)(=O)c1ccccc1` was tested, and the Potency was 17.8 µM (active).
In the case of `CCc1nc2oc3ccccc3c(=O)c2c(=O)n1Cc1ccc(OC)cc1`, the Potency is reported as 25.1 µM (active).
In the case of `Cc1ccc(C(=O)NCC2CCCO2)o1` (centres undefined), the activity change, negative = inhibition is reported as -12% (inactive).
`COc1ccc(S(=O)(=O)NC(C)C(=O)Nc2cccc([N+](=O)[O-])c2)cc1` (centres undefined) was tested, and the activity change, negative = inhibition was -10.4% (inactive).
With `CCOC(=O)C1=C(C)OC(N)=C(C#N)C1c1cncc(-c2ccc(F)cc2)c1` (centres undefined) the activity change, negative = inhibition was -9.79% (inactive).
In the case of `CCN(C(=O)COc1cccnc1[N+](=O)[O-])C1CCS(=O)(=O)C1` (centres undefined), the activity change, negative = inhibition is reported as -10.7% (inactive).
For `O=C(NCc1ccccn1)c1cc(-c2ccccc2Cl)on1`, the Potency was 14.1 µM (active).
For `Cc1ccc(S(=O)(=O)N(C)C)cc1NC(=O)/C=C/c1cccs1`, the activity change, negative = inhibition was -12.9% (inactive).
In the case of `O=c1cc(CSc2ccccn2)nc(N2CCN(c3ccccc3)CC2)[nH]1`, the activity change, negative = inhibition is reported as -4.21% (inactive).
In the case of `COc1ccc(C(=O)CSc2n[nH]c(N)n2)cc1`, the activity change, negative = inhibition is reported as -10.7% (inactive).
With `COc1ccc2c(CC(=O)OCC(=O)Nc3ccccc3[N+](=O)[O-])coc2c1` the activity change, negative = inhibition was -21.4% (inactive).
For `CCc1cccc(CC)c1NC(=S)NCc1ccc2[nH]c(C)cc2c1`, the activity change, negative = inhibition was -1.27% (inactive).
With `CCCCNC(=O)c1ccccc1NC(=O)c1ccccc1N(C)S(C)(=O)=O` the Potency was 25.1 µM (active).
In the case of `CCOC(=O)c1sc(NC(=O)c2ccncc2)nc1C`, the activity change, negative = inhibition is reported as -16.2% (inactive).
With `O=C(NCc1ccc2c(c1)OCO2)C12CC3CC(CC(C3)C1)C2` the Potency was 31.6 µM (active).
In the case of `CC(NC(=O)COC(=O)C1CCN(S(=O)(=O)c2ccccc2C(F)(F)F)CC1)c1ccccc1` (centres undefined), the activity change, negative = inhibition is reported as -6.33% (inactive).
`Cc1cccc(NC(=S)N(CCN(C)C)C(C)c2ccco2)c1` (centres undefined) was tested, and the activity change, negative = inhibition was -15.4% (inactive).
`CCCCN(CC)C(=O)c1ccccc1Oc1ccccc1` was tested, and the activity change, negative = inhibition was -9.66% (inactive).
With `CCCCCC(O)c1cccc(OCc2ccc3ccccc3n2)c1` (centres undefined) the Potency was 14.1 µM (active) and the activity change, negative = inhibition was -26.2% (inactive) and -5.68% (inactive).
`O=C(OCC(=O)c1cccs1)C1=COCCO1` was tested, and the activity change, negative = inhibition was -17.4% (inactive).
In the case of `CCOc1ccc2cc(C#N)c(SCC(=O)OC)nc2c1`, the activity change, negative = inhibition is reported as -15% (inactive).
In the case of `Cc1cccc(Nc2ccccc2C(=O)NCc2ccco2)c1C`, the activity change, negative = inhibition is reported as -6.4% (inactive).
`CC1CN(S(=O)(=O)c2ccc(C(=O)NN3CCN(C)CC3)cc2)CC(C)O1` (centres undefined) was tested, and the activity change, negative = inhibition was -9.75% (inactive).

— PubChem BioAssay AID894 (National Center for Advancing Translational Sciences (NCATS), 2007)
% is scaled to controls: 0 for no effect and ±100 for the full control effect; potency is read from the fitted curve at half-maximal effect.
